Reference: the supplement of paper PMC6555819

What was measured:
Assay in all cases: PBM binding z-score (relative to random genomic background probes); higher = stronger binding; sequences stand for … in GC…GCGATTGACAGCGTAGAATGAAGG
[1] = system: RARb homodimer (NR concentration 270 nM)
Method in brief: (§1)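 Custom Agilent 4×180K protein-binding microarrays carried double-stranded probes, each with a 34-nt variable region. These regions held direct-repeat seeds, single-nucleotide variants, half-site ablations and random human genomic background sequences. Ligand-free nuclear receptor dimers were incubated on the arrays for 1 h, antibodies against each partner (one per run) detected binding, and scanned fluorescence was regression-normalized. Binding z-scores take the random background probes as reference.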

[2] = system: RARg:RXRa (NR concentration 270 nM, RXRa partner concentration 90 nM)
Method in brief: as §1

[3] = system: RARg homodimer (NR concentration 270 nM)
Method in brief: as §1

[4] = system: RXRa DBDmut IVT, anti-RXR (DBD mutation: RXRa K156A/R161A, NR concentration 90 nM)
Method in brief: as §1

[5] = system: RXRa homodimer (NR concentration 180 nM)
Method in brief: as §1

[6] = system: THRa:RXRa (NR concentration 90 nM, RXRa partner concentration 90 nM)
Method in brief: as §1

[7] = system: THRa homodimer (NR concentration 90 nM)
Method in brief: as §1

[8] = system: VDR homodimer (NR concentration 270 nM)
Method in brief: as §1

Sequence | PBM binding z-score [1] | PBM binding z-score [2] | PBM binding z-score [3] | PBM binding z-score [4] | PBM binding z-score [5] | PBM binding z-score [6] | PBM binding z-score [7] | PBM binding z-score [8]
CCTTACGGGTCACACCAGGTTATAGCATCGGAGT | 3.26 | 4.99 | 4.64 | 1.32 | 5.18 | 5.22 | 0.963 | 1.61
CCTACTGGGCCAAAAAGGTCATTCATGCCGATAA | 4.58 | 5.14 | 5.18 | 0.771 | 6.01 | 3.24 | 0.431 | 3.01
AGAACGAGGGGACGCTGAGTTGATAGCAGAGTAG | 0.0721 | 0.0507 | 0.265 | 0.401 | -0.0794 | 0.202 | -0.233 | 1.16
GCGACTGGGGCATCAGCAGGGTACCATAACTTAA | 0.489 | 0.0941 | 0.0483 | -0.313 | -0.0228 | 0.147 | -0.7 | -0.477
TAGCTTAGGTCAGATCGGGCCAGTATACGCTATA | 2.23 | 2.89 | 3.71 | -0.0319 | 1.47 | 4.3 | 0.376 | -0.357
AGAATGAGGTTAACATCAGGGAAACAGAATACAT | 0.933 | 2.72 | 2.01 | 1.29 | 3.24 | 2.91 | 0.858 | 0.64
GCTCGGAGGACTAGGTCAGAGCTTTGTCCGTAGA | 1.4 | 0.32 | 0.804 | -0.871 | -0.228 | 0.731 | -0.465 | -0.906
ATCGAAAGGTCGACGAGGTGGGTATACACCGTTT | 2.71 | 4.03 | 3.85 | 0.746 | 4.17 | 2.51 | -0.214 | 0.638
ATATGTAGGTTACATCCGGGTCATTCAAGCTATG | 2.89 | 3.76 | 2.1 | 1.48 | 3.24 | 3.88 | 2.61 | 2.99
GCTACTAGGTCAACTGATGGTCAGCTAAAGCTCG | 3.31 | 5.27 | 5.19 | 1.63 | 3.06 | 2.9 | 0.994 | 0.21
ATCGAAAGGTCGAGGTAAGTATAGAGAAAGGGAA | 2.39 | 4.25 | 4.27 | 0.467 | 4.6 | 2.58 | 0.233 | 0.546
AGAATGAGGTTAGGATCAGGGAAACAGAATACAT | 1.09 | 1.15 | 0.965 | 0.213 | 1.37 | 2.13 | 0.948 | 0.389
TCCTGTAGATCAATAGAGGTTAAGAAAGTGCGCT | 1.25 | 0.701 | 0.381 | 1.41 | 1.19 | 2.29 | -0.00152 | 0.39
ATCTCTAGGTAGAAGTTCAGTGAATCCCGAGGAT | 1.2 | 0.74 | 0.979 | 0.251 | 0.602 | 0.355 | -0.305 | 1.28
CCAGACAGGTGAAACGTAACTCAGTCTGGTACGC | 0.0638 | 0.203 | 0.432 | 0.0553 | 0.53 | -0.118 | -0.567 | -0.448
CCTCGGAGGACAACAGGAGGTTAGAGCTGCCAGA | 1.12 | 0.878 | 1.47 | 0.257 | -0.0815 | 1.19 | 0.00678 | 0.0214
CAAACTAGGTCAAGGTCAAAGCCGGTTTGTGCCA | 5.03 | 6.1 | 6.74 | 2.67 | 5.67 | 4.39 | 3.5 | 3.55
CCCACTGGGGCAAGGTTACCATAACGCACAGCCA | 1.4 | 1.18 | 1.2 | -1.3 | 1.09 | 1.23 | 0.178 | -0.227
TGGCCTAGGTCAGATCGGGCCAGTATACGCTATA | 1.79 | 2.62 | 4.12 | -0.787 | 1.19 | 3.53 | -0.553 | -0.622

Sequence | PBM binding z-score [1] | PBM binding z-score [2] | PBM binding z-score [3] | PBM binding z-score [4] | PBM binding z-score [5] | PBM binding z-score [6] | PBM binding z-score [7] | PBM binding z-score [8]
TGAATGAGGTTAATGATCAGGGAACGTGGCGTCG | 0.436 | 1.4 | 1.07 | 0.589 | 1.67 | 1.97 | 0.6 | 0.544
GCGACTGGGGCAAAGCAGGGTACCATAAGGTTGG | 0.665 | 0.296 | 0.341 | -0.678 | 0.287 | 1.61 | -0.383 | -0.139
CCTACTGGGGCAGAAAGGTTACCATACCATCCGG | 2.22 | 1.62 | 1.59 | -1.01 | 1.56 | 0.807 | -0.439 | -0.187
CCAGACAGGTGAGAATGTAACTCAGCCTCGATTA | -0.0133 | 0.273 | 0.342 | 0.0123 | 0.179 | -0.103 | -0.12 | -0.0924
CGTCCAAGGTCATAGGAGGTCAGTGCAGACAGAT | 4.94 | 6.63 | 6.9 | 4 | 6.32 | 5.34 | 2.96 | 4.88
CTCGAAAGGTCGTGTTCAGGTGAGTATACCAAAC | 2.87 | 4.55 | 3.44 | 2.35 | 4.3 | 4.17 | 1.16 | 1.16
AGAATGAGGTTATCCGTAGATCAGGGAAGAAAGT | 0.958 | 2.14 | 1.08 | 1.82 | 2.29 | 2.33 | 0.663 | 0.958
CCAGACAGGTGATAGGTAACTCAGTCTGGTACGC | 0.0377 | 0.156 | 0.068 | -0.237 | 0.368 | -0.116 | -0.179 | -0.505
TCAGATAGGTAAAAGGTGAAAGTCGGTGTGGTAA | 2.19 | 1.89 | 0.855 | 1.85 | 3.06 | 1.76 | 0.528 | 0.262
CTCGAAAGGTTGTGCTCAGGTGAGTATACCAAAC | 0.954 | 1.31 | 0.452 | 0.56 | 0.825 | 2.84 | 0.886 | 0.0434
CCTACTGGGCCACGATAGGTCATTGATTCAGTGA | 2.93 | 2.17 | 2.17 | -0.409 | 1.92 | 2 | -0.0133 | 0.0413
GGACCGAGGGCATTCGAGTTGATAGCATGGCGAT | 0.78 | 1.2 | 1.14 | 2.61 | 0.753 | 3.46 | -0.46 | 3.18
CGTCAAAGTTCAAGGAAACGTAACAGAAAGCAGC | 3.35 | 4.85 | 5.68 | 4.06 | 3.84 | 1.49 | -0.29 | 2.61
CGAACCAGGTCAGAACAGGACAGTGAAGGATGAT | 2.14 | 2.84 | 3.33 | 0.868 | 2.06 | 3.69 | 0.812 | 0.276
ATCTCTGGGTAACAAGTTCAGTGAAAGAGAGGAC | 1.8 | 1.39 | 1.59 | 0.883 | 0.958 | 1.21 | 1.06 | 2.71
GCTAGTTGGTCAGTAAAAGGTCACCCACCGGTCG | 5.12 | 5.56 | 4.94 | -0.12 | 5.13 | 3.42 | 1.89 | 1.26
AATACAGGGTCATCGAAGGCCAGAGTACGCACAG | 3.74 | 5.74 | 5.31 | 3.38 | 6.7 | 4.62 | 1.43 | 3.66
CGTCAAATTTCAACTAAGGTAACGTAAAGCACGC | 0.545 | 0.344 | 0.568 | 0.715 | 0.436 | 2.71 | 1.89 | 0.604
ACTAGCAGGCCAAGTTTGGGACACTCAAACAAAG | 0.289 | 0.191 | 0.555 | -0.499 | -0.592 | 1.45 | 0.404 | -0.549

Sequence | PBM binding z-score [1] | PBM binding z-score [2] | PBM binding z-score [3] | PBM binding z-score [4] | PBM binding z-score [5] | PBM binding z-score [6] | PBM binding z-score [7] | PBM binding z-score [8]
TCTTGTAGATCAATAAAGGTTAAGAAAGTGCGCT | 1.87 | 1.1 | 0.821 | 1.1 | 1.72 | 2.05 | -0.219 | 0.571
CGAACGAGTGCATGAGTTGATAGCAAATGCCGAT | -0.322 | 0.343 | 0.307 | 3.2 | 0.414 | -0.0112 | -0.726 | 2.6
ATCGAAAGGTCGTGAGATGAGTATACAGAAAGGC | 2.35 | 4.27 | 3.47 | 0.915 | 5.21 | 2.19 | -0.531 | 0.66
GCCATTAGTTGAAAGGGCAACCGAATGATTCTCG | 2.22 | 1.54 | 1.32 | 0.641 | 1.24 | 0.595 | -0.31 | -0.125
GATACAGGGTCAGCTAGAGGCCAGACTATGGAAA | 3.59 | 6.62 | 4.83 | 0.964 | 4.23 | 3.1 | 0.411 | 0.781
AGAATGAGGTTATACGTAGAGCAGGGAAGAAAGT | 0.854 | 1.69 | 0.941 | 1.58 | 2.1 | 2.19 | 0.488 | 0.731
ATAATGAGGTTACCAAAGATCAGGGAAACGCTTG | 1.15 | 2.37 | 1.95 | 1.32 | 2.72 | 2.8 | 1.1 | 0.486
ATCTCTACGTAACAAGTTCAGTGAAAGAGAGGAC | 1.68 | 0.999 | 1.24 | 0.873 | 0.659 | 1.07 | 0.629 | 2.6
AGAACGAGGGAAATGAGTTGATAGCACGGGTGGC | -0.754 | -0.0436 | 0.0126 | -0.228 | -0.0737 | -0.188 | -0.839 | 0.141
TCGAGCAGGTTAGGGGCATTCAGAATGGCGTCGA | 0.54 | 0.286 | 0.148 | -0.111 | 0.719 | 0.723 | -0.36 | 0.474
AGAATGAGATTATTAAGATCAGGGAATTGCGGTC | -0.433 | -0.202 | 0.0706 | -0.35 | -0.434 | -0.315 | -0.66 | -0.308
TCAGACAGGTGAAAGTAACTCAGGTACGCAGTCG | 0.326 | 0.474 | 0.598 | 1.01 | 0.974 | 0.472 | -0.0578 | -0.0124
TCAGACAGGTAAAGGTAACTCAGGTACGCAGTCG | 0.829 | 0.751 | 0.576 | 1.53 | 1.08 | 1.67 | 0.705 | 0.388
TCTATTAGTTGAAGGGCACCCGACGAGTCCGTTT | 1.26 | 0.402 | 0.483 | 1.77 | 0.846 | 0.413 | 0.444 | 1.93
CGAACTAGGTCATCCAGGCCAGTGAATACATTGA | 3.18 | 4 | 4.59 | 2.18 | 2.85 | 3.23 | 1.19 | 1.33
CCTACTGGGCCAAAAAGGTCATTAATGCCGATAA | 4.32 | 4.16 | 3.68 | 0.627 | 4.26 | 2.91 | 0.449 | 2.2
ATCTCTAGGTAACAACTTCAGTGAAAGAGAGGAC | 0.514 | 0.787 | 0.752 | -0.232 | 0.536 | 1.14 | 0.654 | 0.576
ATCTCTAGGTTAAGTTCAGTGAAAGATCGATAGA | 2.18 | 2.18 | 2.54 | 2.12 | 1.41 | 1.99 | 1.4 | 3.19
